Among the data in PubChem BioAssay AID488922 (Johns Hopkins Ion Channel Center, 2010) are B-score values, retold here.

Structures are written as SMILES. Among all 310,000 compounds or so, about 3,800 (1.2%) were called active.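 How the source made its calls: active means ratio B-score over 3 SD below the library mean, with starting fluorescence within 5 SD of its mean; inactive means the rest, inconclusive results apart.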 Only a selection was taken, and actives are over-represented in it overall.

Chain of Potassium channel subfamily K member 9 (Homo sapiens) (Q9NPC2 whole entry, looked up): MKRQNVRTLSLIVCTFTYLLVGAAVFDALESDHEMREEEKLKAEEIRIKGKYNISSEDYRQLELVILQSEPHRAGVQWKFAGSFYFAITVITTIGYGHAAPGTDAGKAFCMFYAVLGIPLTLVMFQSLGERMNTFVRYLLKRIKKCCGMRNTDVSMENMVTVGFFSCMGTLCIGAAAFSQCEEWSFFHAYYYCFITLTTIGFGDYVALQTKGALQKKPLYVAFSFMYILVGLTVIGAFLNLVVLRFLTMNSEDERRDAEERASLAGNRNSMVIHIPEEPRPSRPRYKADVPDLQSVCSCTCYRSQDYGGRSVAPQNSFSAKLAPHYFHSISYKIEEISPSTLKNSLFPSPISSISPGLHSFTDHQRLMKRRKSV

This experiment has as its target Potassium channel subfamily K member 9 (Homo sapiens) (UniProt Q9NPC2). Description: blockers of human TASK-3 (KCNK9) channel – HEK293 cells, thallium flux, primary screen (AID 488922).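 On B-score: negative B-score means less thallium flux so channel inhibition.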 The following applies: HEK293 KCNK9, FluxOR thallium flux fluorescence, at 10 µM; stronger effect = lower value.
For `COc1ccccc1-c1n[nH]c2c1[C@H](C)CC[C@H]2C(C)C`, the B-score is -6.66 (active).

Regarding `CCSc1nnc(-c2cc3c(s2)-c2ccccc2CC3)o1`, the B-score result was “inactive”.

For `CCOC(=O)c1sc(=S)n2c1[nH]c(=O)c1ccc(C(=O)OC)cc12`, the B-score result was “inactive”.

`c1ccc(C2CNCc3c2ccc2ccccc32)cc1` (stereo unspecified): the B-score result was “inactive”.

Regarding `CCc1cc(=O)oc2cc(OCC(=O)N3CCCc4ccccc43)ccc12`, the B-score entry was “inactive”.

In the case of `O=C1CC2(CC(c3ccc(Cl)cc3)=NO2)C(=O)N1c1ccccc1` (stereo unspecified), the B-score result is “inactive”.

Consider `Cc1ccc(C(C[N+](=O)[O-])c2c(C)cc3ccccn23)cc1` (stereo unspecified), for which the B-score entry is “inactive”.

For the compound `Oc1ccc(/C=N/Nc2nc(-c3ccccc3F)nc3ccccc23)c(O)c1`, the B-score is -10.4 (active).

For the compound `COCCCn1c(SCC(=O)Nc2oc(C)c3c(C)n[nH]c(=O)c23)nc2sc3c(c2c1=O)CCC3`, the B-score result is “inactive”.

As for `Cn1nc(-c2ccccc2)c(CO)c1Sc1ccccc1`, the B-score entry is “inactive”.

Regarding `Cc1cccc(N(C)C(=O)CN2C(=O)COc3ccc(S(=O)(=O)N4CCCCCC4)cc32)c1`, the B-score is -8.26 (active).

Consider `COc1cccc(-c2cc(C(=O)N3CCN(c4ccccc4OC)CC3)no2)c1`, for which the B-score result is “inactive”.

In the case of `COc1ccccc1NC(=O)C1CCCN1S(=O)(=O)c1ccc(Cl)cc1` (stereo unspecified), the B-score result is “inactive”.

With `COc1ccc(NC(=O)c2cc3nc(-c4ccccc4)cc(C)n3n2)cc1OC`, the B-score entry is “inactive”.

`COc1ccc(C)cc1NC(=O)CNCc1cccs1`: the B-score result was “inactive”.

Consider `CCCCC(=O)Nc1ccccc1N1CCN(c2ccc(F)cc2)CC1`, for which the B-score is -13.2 (active).

For the compound `CCN(c1ccccc1)S(=O)(=O)c1cc2c(cc1C)n(C)c(=O)c(=O)n2C`, the B-score result is “inactive”.

Turning to `O=C(CN1CCCCCC1)Nc1ccc(S(=O)(=O)N2CCCCC2)cc1`, the B-score entry was “inactive”.

With `O=c1[nH]c(/C=C/c2cccc(Br)c2)nc2ccccc12`, the B-score entry was “inactive”.

For `O=C(CSc1nc(-c2ccccc2)cs1)Nc1cccc([N+](=O)[O-])c1`, the B-score was -7.08 (active).

As to `O=C(CCC1CCCC1)N=C1SC2CS(=O)(=O)CC2N1Cc1ccccc1` (stereo unspecified), the B-score result was “inactive”.

For `CN1C(C(=O)NCc2ccco2)CC2Cn3c(nc4ccccc43)C21` (stereo unspecified), the B-score entry is “inactive”.

`Cc1ccc(NC(=O)CN2CCCCC2)c2c1CC(C)(C)O2`: the B-score entry is “inactive”.

For `CCCCCCCCn1c2c(c(=N)c3c1CCC3)CCCC2`, the B-score was -14.2 (active).

For the compound `CCOC(=O)C(=Cc1ccccc1OC)C(=O)OCC`, the B-score entry is “inactive”.

For `Oc1ccccc1N1CCN(c2ncnc3sc(-c4ccccc4)cc23)CC1`, the B-score result was “inactive”.

`O=C1c2ccccc2S(=O)(=O)N1Cc1c(F)cccc1Cl`: the B-score result is “inactive”.

On to `COc1cc(NC(=O)c2ccccc2)c(OC)cc1NC(=O)Cc1ccccc1`, for which the B-score entry was “inactive”.

In the case of `N/C(=N\S(=O)(=O)c1ccc(Cl)cc1)N1CCOCC1`, the B-score result is “inactive”.

As for `CCOc1ccc(CN(Cc2ccco2)S(=O)(=O)c2ccc(-n3cnnn3)c(OC)c2)cc1`, the B-score result is “inactive”.

For the compound `O=C(Nn1cnnc1)c1cc(Cl)ccc1Cl`, the B-score result is “inactive”.

In the case of `Cc1ccc(S(=O)(=O)/N=C(/NC(=S)Nc2c(C)n(C)n(-c3ccccc3)c2=O)c2ccccc2)cc1`, the B-score entry was “inactive”.

Turning to `Cc1nn(CC(=O)Nc2nc3ccccc3s2)c(C)c1[N+](=O)[O-]`, the B-score was -10.4 (active).

Take `O=C(Nc1ccc(S(=O)(=O)Nc2ccccn2)cc1)c1ccccc1`: the B-score result is “inactive”.

`Cc1ccnc(N2C(=O)c3ccccc3C2Nc2ccc3c(c2)OCCO3)c1` (stereo unspecified): the B-score entry was “inactive”.

As for `COc1ccc(C(=O)Nc2ccccc2C(=O)N/N=C/c2ccccc2OC)cc1`, the B-score is -13.5 (active).

Take `C#CC(C)(C)NC(=O)c1cnc(-c2ccccc2)nc1-c1ccccc1`: the B-score result was “inactive”.

For the compound `O=C(Nc1ccc(Cl)c(Cl)c1)N1CC=C(c2ccccc2)CC1`, the B-score is -8.34 (active).

For the compound `Cc1ccc(S(=O)(=O)c2c(COC(=O)c3cccc(Cl)c3)c(-c3ccccc3)nn2C)cc1`, the B-score entry is “inactive”.

For `Cc1ccc(S(=O)(=O)NC(C)C(=O)NCc2ccc(Cl)cc2)cc1` (stereo unspecified), the B-score entry is “inactive”.

For `CCCCCCCCCCOC(=O)Cn1c(COc2ccc(C)cc2)[n+](C)c2ccccc21`, the B-score is -11.4 (active).

Turning to `CCCCCCCC1(C)NC(=O)N(CC(=O)Nc2cc(C)on2)C1=O` (stereo unspecified), the B-score result is “inactive”.

For the compound `COc1ccc2c(c1)C(c1cccs1)=NNC(c1cccnc1)=N2`, the B-score was -13 (active).

Turning to `NC(=O)c1sc2nc3c(c(-c4ccccc4)c2c1N)CCC3`, the B-score result is “inactive”.

On to `Cc1ccc(CCN2CC(C(=O)NCCc3ccccc3)CC2=O)cc1` (stereo unspecified), for which the B-score entry was “inactive”.

As for `CCOc1ccc(CN(Cc2ccco2)C(c2cccs2)c2nnnn2C(C)(C)C)cc1` (stereo unspecified), the B-score was -17 (active).

In the case of `CC(C)(C)n1nnnc1C(c1ccc(F)cc1)N1CCN(Cc2ccc3c(c2)OCO3)CC1` (stereo unspecified), the B-score entry is “inactive”.

`CCCCn1c(N)c(N(CC(C)C)C(=O)c2cccc(S(=O)(=O)N3CCN(C(C)=O)CC3)c2)c(=O)[nH]c1=O`: the B-score entry was “inactive”.

For `COC(=O)c1cc2nc(-c3ccccc3)cc(C(F)(F)F)n2n1`, the B-score entry was “inactive”.

Regarding `Cc1ccc(CN(Cc2cccnc2)C(=S)Nc2cc(Cl)ccc2C)cc1`, the B-score was -7.5 (active).

Consider `COc1cccc2cc(C(C)N(CCCN3CCOCC3)C(=O)Nc3ccc(Cl)cc3)oc12` (stereo unspecified), for which the B-score was -9.66 (active).

For the compound `COc1cc(CCC(=O)N2CCN(c3ccccc3Cl)CC2)cc(OC)c1OC`, the B-score result is “inactive”.

Take `O=C(Nc1ccc2c(c1)OCO2)c1sc2cc(Cl)ccc2c1Cl`: the B-score result is “inactive”.

Take `O=C(CSC1CC(=O)N(CCc2ccccc2)C1=O)Nc1ccc(Cl)cc1` (stereo unspecified): the B-score result was “inactive”.

For `Cc1cccc(N2CCN(C(c3ccccc3)c3nnnn3CC3CCCO3)CC2)c1C` (stereo unspecified), the B-score entry was “inactive”.

With `CCO[C@H]1OC(C(=O)NCc2ccccc2)=C[C@@H](c2coc3ccccc3c2=O)[C@@H]1CCCO`, the B-score entry was “inactive”.

Consider `COn1c(-c2ccc(Cl)cc2Cl)nc2ncccc21`, for which the B-score result is “inactive”.

As for `O=C(NC1CCC(O)CC1)c1ccccc1OCc1ccc(F)cc1` (stereo unspecified), the B-score result was “inactive”.

As for `O=C(c1ccc(Cn2cc([N+](=O)[O-])cn2)o1)N1CCCC1`, the B-score entry is “inactive”.

Turning to `COc1ccccc1N1CCN(c2ncnc3sc(C)c(-c4ccccc4)c23)CC1`, the B-score was -16.5 (active).

On to `Cc1ccccc1C(=O)Nc1ccccc1Sc1ccccc1`, for which the B-score entry was “inactive”.

Regarding `O=C1[C@H]2[C@@H](c3ccc(Cl)cc3)N3C(=O)N(c4cccc(F)c4)C(=O)[C@@]3(Cc3ccccc3)[C@H]2C(=O)N1C1CCCCC1`, the B-score result is “inactive”.

Take `CC(OC(=O)c1ccc(NS(=O)(=O)c2ccc3[nH]c(=O)[nH]c3c2)cc1)C(=O)Nc1cccc(Cl)c1Cl` (stereo unspecified): the B-score entry is “inactive”.

As for `CN1CCN(CC#CCC2(O)c3ccccc3-c3ccccc32)CC1`, the B-score entry is “inactive”.

Regarding `O=C(c1ccccc1Cl)N(Cc1ccccc1F)N1C(=O)CCCC1=O`, the B-score result is “inactive”.

Turning to `CCOC(=O)N1CCC(NC(=O)CN2C(=O)COc3ccc(C(C)(C)C)cc32)CC1`, the B-score entry was “inactive”.

`COc1ccccc1C(=O)OCC(=O)NCCNC(=O)COC(=O)c1ccccc1OC`: the B-score entry was “inactive”.

Turning to `OCC[C@H]1C[C@H](O)[C@@H](O)[C@]2(CCCCO2)O1`, the B-score entry was “inactive”.

As to `CCCCN(C(=O)COc1ccc(NC(C)=O)cc1)C1CCS(=O)(=O)C1` (stereo unspecified), the B-score result was “inactive”.

Consider `O=C(CC(NC(=O)c1ccccc1)c1ccccc1)Nc1ccc(F)c(F)c1` (stereo unspecified), for which the B-score is -10 (active).

As for `COc1ccc(NC(=O)NN2CCN(C)CC2)c(OC)c1`, the B-score result was “inactive”.

With `Cc1c(C(C)(C)O)[nH]c2ccc(C#N)cc12`, the B-score result was “inactive”.

Consider `Cc1ccc2nc3c(cc(C(=O)NCCc4ccccc4)c(=N)n3CC3CCCO3)c(=O)n2c1` (stereo unspecified), for which the B-score entry was “inactive”.

For the compound `CC(c1ccccn1)N(CCN(C)C)C(=S)Nc1ccccc1F` (stereo unspecified), the B-score entry was “inactive”.

In the case of `COc1ccc(Cl)cc1NC(=O)COC(=O)C(CC(C)C)N1C(=O)C2CC=CCC2C1=O` (stereo unspecified), the B-score result was “inactive”.

For `FC(F)(F)c1cc(-c2cccs2)nc(NCc2ccco2)n1`, the B-score entry was “inactive”.

For the compound `COc1cc(C)nc(N2CCCC(C(=O)NCC(C)C)C2)n1` (stereo unspecified), the B-score result was “inactive”.

On to `CCOC(=O)c1[nH]c(C)c(C(=O)OCC(=O)N2c3ccccc3CC2C)c1C` (stereo unspecified), for which the B-score result is “inactive”.

Turning to `Cc1ccc(-n2c(SCC(=O)Nc3ncc(Cl)cc3Cl)nc3ccccc32)cc1`, the B-score result is “inactive”.

For `COc1ccc(-c2nc3n(c(=O)c2C#N)CCS3)c(OC)c1`, the B-score entry is “inactive”.

Turning to `CCN(CC(=O)NCC(=O)Nc1cccc(C)c1C)Cc1ccccc1`, the B-score entry is “inactive”.

On to `CCN(/N=C/c1ccc(N(C)C)cc1)c1nc2ccccc2[nH]1`, for which the B-score result was “inactive”.

With `CN(c1ccc(OCC(=O)O)cc1)S(=O)(=O)c1ccc2ccccc2c1`, the B-score result is “inactive”.

With `Cc1cc(SCc2c(F)cccc2Cl)nc(=O)[nH]1`, the B-score result is “inactive”.

With `N#Cc1nc(Cc2cccc3ccccc23)oc1NCc1ccc2c(c1)OCO2`, the B-score was -11.2 (active).

As to `O=C(CSc1ncnc2scc(-c3ccccc3)c12)NCc1ccc2c(c1)OCO2`, the B-score was -6.9 (active).

As for `COc1ccc(NC(=O)C(CC(C)C)NS(=O)(=O)c2ccc3c(c2)CCN3C(C)=O)cc1OC` (stereo unspecified), the B-score entry is “inactive”.

Regarding `COC(=O)c1sccc1NC(=O)c1cc(OC)c(OC)c(OC)c1`, the B-score entry is “inactive”.

Regarding `CN(C)/C=C(\C#N)C(=O)c1cccnc1Oc1cccc(F)c1`, the B-score entry is “inactive”.

Consider `CCOC(=O)[C@H]1[C@H]2COc3cc(OC)ccc3[C@@H]2N2C(=O)N(c3ccc(Br)cc3)C(=O)[C@@]12C`, for which the B-score entry is “inactive”.

For the compound `COC(=O)C1C(=O)NCC1c1ccc(C)cc1` (stereo unspecified), the B-score result is “inactive”.

As to `O=C(NNS(=O)(=O)c1ccc(F)cc1)c1ccc([N+](=O)[O-])cc1Cl`, the B-score entry was “inactive”.

Regarding `COc1ccc(C2CC(c3cccs3)=NN2C(=O)CSc2nnc(N)s2)cc1OC` (stereo unspecified), the B-score entry was “inactive”.

For the compound `CCc1ccccc1NC1c2ccccc2C(=O)N1c1cccnc1` (stereo unspecified), the B-score result was “inactive”.

In the case of `CCOC(=O)Cc1cc(=O)[nH]c(/N=C(\N)Nc2ccc(OC)cc2)n1`, the B-score result was “inactive”.

For the compound `COc1ccc(NC(=O)CN(C)CC(=O)Nc2cccc(C(F)(F)F)c2)cc1`, the B-score was -11.5 (active).

Take `Cc1ccc(N/N=C2\COC(C)(C)CC2=O)cc1`: the B-score entry is “inactive”.

Turning to `COc1ccc(-c2nc3cc([N+](=O)[O-])ccc3o2)cc1OC`, the B-score entry is “inactive”.

For the compound `COc1ccc(CNc2ncnc3ccccc23)cc1`, the B-score entry is “inactive”.

In the case of `O=C(N/C(=C\c1ccc(O)cc1)C(=O)N1CCCCC1)c1ccccc1`, the B-score entry is “inactive”.

Regarding `COc1ccc(C2CC(c3cccs3)=NN2c2ccc(F)cc2)cc1OC` (stereo unspecified), the B-score is -7.88 (active).

Consider `Cc1cc(C)c2cc(CN(Cc3nnnn3Cc3ccc(F)cc3)C3CCCC3)c(=O)[nH]c2c1`, for which the B-score result is “inactive”.

As for `CSCC[C@H](NC(=O)CCCn1nnc2ccccc2c1=O)C(=O)O`, the B-score entry is “inactive”.

In the case of `Cc1onc(-c2ccccc2Cl)c1C(=O)N(Cc1ccc(N(C)C)cc1)C(C)C`, the B-score entry was “inactive”.

For `Cc1cccc(C(=O)Nc2ccccc2N2CCN(c3ccc(F)cc3)CC2)c1`, the B-score is -9.31 (active).

Regarding `CN1CCN(C2Cc3ccc(Cl)cc3Sc3ccc(F)cc32)CC1` (stereo unspecified), the B-score result was “inactive”.
